PubChem BioAssay (NCI)
The panel holds about 79,000 compounds, 15% with a hit somewhere; the sample as a whole holds those more often. Calls of active or inactive are those of the source. Rule as the data show it: active = growth inhibition above about 70%; inactive = the rest. *1 amine or outer side, *2 acyl side, *3 side chain or, on linkers, in order; H or OH if unused. Where a SMILES comes first, the peptide text is derived from it. Bridges are numbered along the chain shown (N, C = ends). Roman numbers before positions name the chains, in order. [ ]: non-standard residue; d: D form. Actinocin(1to9) = Cc1c2oc3c(C)ccc(C(=O)[*:2])c3nc-2c(C(=O)[*:1])c(N)c1=O; NMeV = CN[CH](C(=O)O)C(C)C; Sar = CNCC(=O)O

How the values were obtained:
[1] = NCI Yeast Anticancer Drug Screen. Data for the rad50 strain (AID 155);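 also: 0% = growth of vehicle-only cultures of the same strain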; details: S. cerevisiae rad50 strain growth inhibition; at 50.0 µM; active compounds read high
In short: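 Inhibition values express reduced yeast growth in compound-treated cultures relative to vehicle-treated controls.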

[2] = NCI Yeast Anticancer Drug Screen. Data for the mec2-1 strain (AID 157); details: S. cerevisiae mec2-1 strain, at 50.0 µM, active compounds read high
In short: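 Compounds were applied to mec2-1 yeast cells. Their growth was then compared with that of vehicle-treated cultures to give growth inhibition.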

[3] = NCI Yeast Anticancer Drug Screen. Data for the sgs1 mgt1 strain (AID 161);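 also: 0% = growth of cultures given vehicle only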; details: S. cerevisiae sgs1 mgt1 strain, at 50.0 µM, active compounds read high
In short: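 Growth of a repair-deficient yeast mutant was monitored after compound treatment and expressed as inhibition relative to vehicle-treated cultures.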

[4] = NCI Yeast Anticancer Drug Screen. Data for the cln2 rad14 strain (AID 165);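 also: 0% = growth equal to vehicle treated cultures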; details: S. cerevisiae cln2 rad14 strain, at 50.0 µM, active compounds read high
In short: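 Strain: cln2 rad14 yeast, altered in cell cycle control and DNA damage repair. Read-out: growth inhibition vs vehicle.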

[5] = NCI Yeast Anticancer Drug Screen. Data for the bub3 strain (AID 167); details: S. cerevisiae bub3 mutant strain, at 50.0 µM, active compounds read high
In short: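 Steps: expose the mutant yeast strain to compound; grow alongside vehicle-treated cultures; measure growth; express inhibition against the vehicle cultures.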

[6] = NCI Yeast Anticancer Drug Screen. Data for the mlh1 rad18 strain (AID 175); details: S. cerevisiae mlh1 rad18 strain growth inhibition; at 50.0 µM; active compounds read high
In short: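 A repair-deficient yeast strain is exposed to test compound, and growth is scored relative to vehicle-treated controls.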

Measured: growth inhibition

CCOP(=O)(OCC)Oc1c(Cl)c(Cl)c(O)c(Cl)c1Cl
inactive: [1] -23.1% | [2] -15.7% | [3] 4.2% | [4] -17.6% | [5] 6.4% | [6] -8.5%

C=CC[As+](c1cccc2ccccc12)(c1cccc2ccccc12)c1cccc2ccccc12
inactive: [1] -61.5% | [2] -14.1% | [3] -15.1% | [4] -33.4% | [5] 5.15% | [6] -11.5%

CC(Cc1ccc2c(c1)OCO2)NCC(O)c1ccc(O)c(O)c1 (stereo not given)
inactive: [1] 14.6% | [2] -20.2% | [3] 18.2% | [4] 5% | [5] 32.2% | [6] 26.6%

S=C([SH2+])[SH2+].S=C([SH2+])[SH2+].[Pt+2].c1ccc(C[P+](c2ccccc2)(c2ccccc2)c2ccccc2)cc1
inactive: [1] 44.7% | [2] 3.45% | [3] 36.2% | [4] -16.6% | [5] 3.6% | [6] -0.1%

BrCC[N+]12CCCN1CCC2
inactive: [1] -7.95% | [2] -31.4% | [3] 3.25% | [4] 0.2% | [5] -7.05% | [6] -31.3%

CN(C)P(=S)(CCPc1ccccc1)N(C)C (stereo not given)
inactive: [1] -13.5% | [2] -23.6% | [3] -12.8% | [4] 2.95% | [5] -5.75% | [6] -5.8%

C=CCN1CC2CN=NC2(C#N)C1 (stereo not given)
inactive: [1] -10.8% | [2] 6.45% | [3] 0.65% | [4] -22.3% | [5] 6.7% | [6] -4.95%

O=NNc1cccnc1
inactive: [1] -1.05% | [2] -17.1% | [3] -2.35% | [4] 4.45% | [5] -4.8% | [6] -38%

O=C(NC(Cl)=C(Cl)Cl)P(=O)(c1ccccc1)c1ccccc1
inactive: [1] -16.6% | [2] -28.3% | [3] 10.8% | [4] 17.2% | [5] -5.4% | [6] 3%

CN(C)P(=O)(N(C)C)N(C)C (tested in a mixture with another compound)
inactive: [1] 8.45% | [2] -7% | [3] 3.65% | [4] -21.1% | [5] -31.6% | [6] -14.3%

N#CC(C#N)=Cc1ccc(C=C(C#N)C#N)cc1
inactive: [1] -30.4% | [2] -40.5% | [3] -15.9% | [4] -14.8% | [5] -15.8% | [6] -8.75%

CCOC(=O)C(C#N)c1ccccc1 (stereo not given)
inactive: [1] 22.3% | [2] 19.1% | [3] 18% | [4] 14.1% | [5] -9.55% | [6] 43.4%

COc1ccc(CCN)c(OC)c1
inactive: [1] -11.2% | [2] 2.8% | [3] -3.5% | [4] -13.1% | [5] -8.25% | [6] -35.1%

CCC(CC)CNC(=O)C(Cl)Cl
inactive: [1] -2.25% | [2] -9.8% | [3] 18.6% | [4] -18.1% | [5] -3.4% | [6] -1%

COc1ccc(OC)c(CCc2cc(OC)ccc2OC)c1
inactive: [1] -7.85% | [2] -13.2% | [3] -9.95% | [4] -40.1% | [5] 13.2% | [6] -28%

C/C=C(/C)C(=O)O[C@H]1CCN2CC=C(COC(=O)[C@@](O)([C@H](C)OC)C(C)(C)O)[C@H]12
inactive: [1] -17% | [2] -15.8% | [3] 3.65% | [4] 11.6% | [5] 7.55% | [6] -44.2%

ClC1=C(Cl)C2(Cl)C3C4CC(C5OC45)C3C1(Cl)C2(Cl)Cl (stereo not given)
inactive: [1] 27.4% | [2] -16.6% | [3] 1.25% | [4] 15.5% | [5] 9.75% | [6] -6.8%

Cc1ccc(N2C(=O)C3C(C2=O)C2(Cl)C(Cl)=C(Cl)C3(Cl)C2(Cl)Cl)cc1Cl (stereo not given)
inactive: [1] -1.25% | [2] 3.25% | [3] -1.1% | [4] -36.1% | [5] 2.65% | [6] 9.5%

CCC1CN(CC(=O)c2ccc(Br)cc2)CCO1 (stereo not given)
inactive: [1] 5.4% | [2] 3.35% | [3] 39.9% | [4] 20.6% | [5] 48.6% | [6] 25%

CCOP(=O)(OCC)C(C#N)Cc1ccccc1OC (stereo not given)
inactive: [1] 20.6% | [2] 4.15% | [3] 0.2% | [4] -18.1% | [5] 3.3% | [6] 12.7%

CC(C)CCN(CCc1ccccc1[N+](=O)[O-])CCC(C)C
inactive: [1] 12.1% | [2] -7.45% | [3] -8.7% | [4] -36.9% | [5] 44.1% | [6] 38.6%

CCCCCCCC/C=C\CCCCCCCC(=O)OCC(COC(=O)CCCCCCC/C=C\CCCCCCCC)OC(=O)N(CCCl)CCCl
inactive: [1] -29.2% | [2] -9.25% | [3] -18.4% | [4] 33.6% | [5] -24.2% | [6] 5.45%

c1cc(C2O[C@H]3CCCN3[C@@H]2c2ccncc2)ccn1 (stereo not given in full)
inactive: [1] -30.6% | [2] -17.9% | [3] 1.15% | [4] 2.85% | [5] -14.8% | [6] -25.4%

c1cc[c]([Ge]([c]2ccccc2)[c]2ccccc2)cc1
inactive: [1] 23.1% | [2] -3.8% | [3] 3.05% | [4] 20.3% | [5] -5.15% | [6] 14.4%

ClCc1cccnc1
inactive: [1] 16.9% | [2] -2.35% | [3] 5.25% | [4] 18.1% | [5] 3.6% | [6] 31.7%

CCC(C)C1NC(=O)C(NC(=O)c2c3nc4c(C(=O)NC5C(=O)NC(C(C)C)C(=O)N6CCCC6C(=O)N(C)CC(=O)N(C)C(C(C)C)C(=O)OC5C)ccc(C)c4oc-3c(C)c(=O)c2N)C(C)OC(=O)C(C(C)C)N(C)C(=O)CN(C)C(=O)C2CCCN2C1=O (stereo not given) (I: TIP[Sar][NMeV] / II: TVP[Sar][NMeV]; ester I:1-I:C, II:1-II:C; linker I:N-II:N via Actinocin(1to9); configuration not given here)
active: [1] 88% | [2] 92.2% | [3] 91.2% | [4] 88.3% | [5] 89.8% | [6] 85.7%

CC(CO)[N+](=O)[O-] (stereo not given)
inactive: [1] 0.75% | [2] 1.15% | [3] -5.05% | [4] -15.2% | [5] 1.5% | [6] 1%

N#CS.N=C=S.N=C=S.[Co+3].[NH-]CC[NH-].[NH-]CC[NH-]
inactive: [1] 10.5% | [2] 10.2% | [3] 36.4% | [4] 3.5% | [5] 27.9% | [6] 10.7%

O=C(O)C(O)(Cl)c1cccs1 (stereo not given)
inactive: [1] -0.5% | [2] -3.35% | [3] -4.8% | [4] -16.6% | [5] -7.15% | [6] 14.8%

COc1c2occc2c(CCl)c2ccc(=O)oc12
inactive: [1] 26.6% | [2] 11.2% | [3] 14.3% | [4] 24.4% | [5] 5.8% | [6] 28.1%

Cc1ccc(C)c(NP(=O)(Nc2cc(C)ccc2C)N(CCCl)CCCl)c1
inactive: [1] 30.2% | [2] -4.4% | [3] 30.2% | [4] 8.1% | [5] 9.8% | [6] -8.55%

CN(C)c1ccc(N=Nc2ccc([As](=O)(O)O)cc2)cc1
inactive: [1] -23.1% | [2] -10.6% | [3] -11.8% | [4] -35.1% | [5] -5.15% | [6] -0.4%

O=[N+]([O-])c1ccc(O)c(C=NCCN=Cc2cc([N+](=O)[O-])ccc2O)c1.[Zn+2]
inactive: [1] 15.4% | [2] 7% | [3] -6.05% | [4] -15.8% | [5] 1.1% | [6] 23.4%

O=C1c2ccccc2C(=O)c2ccccc21
inactive: [1] 37% | [2] 5.25% | [3] 1.95% | [4] -29.4% | [5] 25.5% | [6] 47.5%

O=[N+]([O-])c1ccc(/C=C/c2ccc(S(=O)(=O)F)cc2Cl)c(Cl)c1
inactive: [1] -13.2% | [2] -11.2% | [3] 0.75% | [4] -34.3% | [5] -6.7% | [6] -4.35%

CC(C)(C)C1COP(=O)(C(C)(C)C)OC1 (stereo not given)
inactive: [1] -12.6% | [2] 6.1% | [3] -1.15% | [4] -38.6% | [5] 10.6% | [6] 16.2%

O=P1(N2CCCCC2)OCC2(CO1)COP(=O)(N1CCCCC1)OC2 (stereo not given)
inactive: [1] -7.15% | [2] -0.6% | [3] 0.1% | [4] -7.55% | [5] -1.65% | [6] 3.2%

O=[P+](O)c1cccnc1
inactive: [1] 6.6% | [2] -8.05% | [3] 14.2% | [4] 17.4% | [5] 16.7% | [6] 13.8%

CCC[CH2][Sn]1([CH2]CCC)[O]CC2(CCCCC2)C[O]1
active: [1] 99.6% | [2] 99.8% | [3] 99.2% | [4] 99.5% | [5] 99.7% | [6] 99.6%

CCOC(=N)N1[C@H](C)[C@@H]1C
inactive: [1] 43.1% | [2] -42.2% | [3] -42.1% | [4] -19% | [5] -43.1% | [6] -6.95%
